# According to PubChem BioAssay AID1159580 (chemical genetic matrix, 2015):
# Where “and” joins values, the source holds several entries; their conditions need not be identical. Equal values may be shown once. Hit rate of the full screen: of about 5,500 compounds, about 2,000 (36%) were called active. Not shown: some 18% with an inconclusive outcome. The list shows a part of the results. Values without a mark were called inactive. Cut-off read from the data, not from the text of the source: active = normalized growth mostly below about 0.91 (no sharp cut-off); inconclusive = no clear call, values can overlap the other calls; inactive = mostly above about 0.92.
# Test: chemical genetic growth profiling, strain panel (AID 1159580);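 note: tested at 20 µM; growth read once vehicle control cultures reached saturation at 30 °C; 1 = growth at the plate median or of vehicle wells; lower values mean less growth of the strain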
# Conditions: S. cerevisiae deletion strains, growth OD
compound,measurement,setting,value
CCN(CCCc1ccccc1)CCCc1ccccc1,normalized growth,"locus YAL021C, strain ccr4, hits give low values",0.915
same,normalized growth,"locus YAL026C, strain drs2, hits give low values",0.862 (active)
same,normalized growth,"locus YAL030W, strain snc1, hits give low values",0.991
same,normalized growth,"locus YBL061C, strain skt5, hits give low values",0.981
same,normalized growth,"locus YBR009C, strain hhf1, hits give low values",1.01
same,normalized growth,"locus YBR021W, strain FUR4, hits give low values",0.977
same,normalized growth,"locus YBR023C, strain chs3, hits give low values",0.96
same,normalized growth,"locus YBR171W, strain sec66, hits give low values",0.97
same,normalized growth,"locus YBR229C, strain ROT2, hits give low values",1
same,normalized growth,"locus YBR231C, strain swc5, hits give low values",0.987
same,normalized growth,"locus YBR279W, strain paf1, hits give low values",0.983
same,normalized growth,"locus YCL011C, strain gbp2, hits give low values",0.966
same,normalized growth,"locus YCL016C, strain dcc1, hits give low values",0.939
same,normalized growth,"locus YCL029C, strain bik1, hits give low values",1.02
same,normalized growth,"locus YCL061C, strain MRC1, hits give low values",0.965
same,normalized growth,"locus YCL069W, strain vba3, hits give low values",0.985
same,normalized growth,"locus YCR088W, strain abp1, hits give low values",0.99
same,normalized growth,"locus YDL005C, strain med2, hits give low values",0.99
same,normalized growth,"locus YDL035C, strain GPR1, hits give low values",0.976
same,normalized growth,"locus YDL040C, strain nat1, hits give low values",0.984
same,normalized growth,"locus YDL074C, strain BRE1, hits give low values",1.01
same,normalized growth,"locus YDL101C, strain DUN1, hits give low values",1.02
same,normalized growth,"locus YDL134C, strain PPH21, hits give low values",0.976
same,normalized growth,"locus YDL185W, strain tfp1, hits give low values",1.03
same,normalized growth,"locus YDL192W, strain arf1, hits give low values",1.02
same,normalized growth,"locus YDR001C, strain nth1, hits give low values",0.985
same,normalized growth,"locus YDR069C, strain doa4, hits give low values",0.974
same,normalized growth,"locus YDR101C, strain arx1, hits give low values",1.03
same,normalized growth,"locus YDR137W, strain rgp1, hits give low values",0.735 (active)
same,normalized growth,"locus YDR150W, strain NUM1, hits give low values",1
same,normalized growth,"locus YDR159W, strain sac3, hits give low values",1.01
same,normalized growth,"locus YDR162C, strain NBP2, hits give low values",1.01
same,normalized growth,"locus YDR195W, strain ref2",1.02
same,normalized growth,"locus YDR297W, strain sur2, hits give low values",0.99
same,normalized growth,"locus YDR318W, strain mcm21, hits give low values",1.01
same,normalized growth,"locus YDR334W, strain swr1, hits give low values",0.983
same,normalized growth,"locus YDR335W, strain msn5, hits give low values",0.983
same,normalized growth,"locus YDR388W, hits give low values",1.02
same,normalized growth,"locus YDR392W, strain spt3, hits give low values",0.951
same,normalized growth,"locus YDR502C, strain sam2, hits give low values",1.02
same,normalized growth,"locus YEL003W, strain gim4, hits give low values",0.99
same,normalized growth,"locus YEL037C, strain rad23, hits give low values",0.984
same,normalized growth,"locus YEL061C, strain CIN8 (second series), hits give low values",0.988
same,normalized growth,"locus YEL061C, strain CIN8, hits give low values",1
same,normalized growth,"locus YER015W, strain faa2, hits give low values",0.977
same,normalized growth,"locus YER016W, strain bim1, hits give low values",1
same,normalized growth,"locus YER110C, hits give low values",1.04
same,normalized growth,"locus YER111C, strain swi4, hits give low values",0.962
same,normalized growth,"locus YER155C, strain BEM2 (second series), hits give low values",0.99
same,normalized growth,"locus YER155C, strain BEM2, hits give low values",0.999
same,normalized growth,"locus YER167W, strain BCK2, hits give low values",0.975
same,normalized growth,"locus YFR010W, strain ubp6, hits give low values",0.98
same,normalized growth,"locus YGL078C, strain dbp3, hits give low values",1.02
same,normalized growth,"locus YGL086W, strain mad1, hits give low values",1.01
same,normalized growth,"locus YGL167C, strain pmr1, hits give low values",0.983
same,normalized growth,"locus YGL173C, strain kem1, hits give low values",0.979
same,normalized growth,"locus YGL227W, strain vid30, hits give low values",0.994
same,normalized growth,"locus YGL240W, strain doc1, hits give low values",0.971
same,normalized growth,"locus YGL248W, strain PDE1, hits give low values",0.997
same,normalized growth,"locus YGL253W, strain hxk2, hits give low values",0.978
same,normalized growth,"locus YGR078C, strain PAC10, hits give low values",1
same,normalized growth,"locus YGR135W, strain pre9, hits give low values",1.01
same,normalized growth,"locus YGR252W, strain gcn5, hits give low values",0.945
same,normalized growth,"locus YHR013C, strain ard1, hits give low values",0.927
same,normalized growth,"locus YHR027C, strain rpn1, hits give low values",0.978
same,normalized growth,"locus YHR030C, strain SLT2, hits give low values",1 and 1.01
same,normalized growth,"locus YHR079C, strain IRE1 (second series), hits give low values",1.03
same,normalized growth,"locus YHR079C, strain IRE1, hits give low values",1.03
same,normalized growth,"locus YHR094C, strain hxt1, hits give low values",1.03
same,normalized growth,"locus YHR129C, strain ARP1, hits give low values",1
same,normalized growth,"locus YHR142W, strain chs7, hits give low values",0.93
same,normalized growth,"locus YHR200W, strain rpn10, hits give low values",1.02
same,normalized growth,"locus YIL066C, strain RNR3, hits give low values",0.965
same,normalized growth,"locus YIL073C, strain SPO22, hits give low values",0.999
same,normalized growth,"locus YIL125W, strain kgd1, hits give low values",1.03
same,normalized growth,"locus YIR030C, strain dcg1, hits give low values",1.03
same,normalized growth,"locus YJL092W, strain hpr5, hits give low values",0.976
same,normalized growth,"locus YJL095W, strain BCK1 (second series), hits give low values",0.981
same,normalized growth,"locus YJL095W, strain BCK1, hits give low values",1.02
same,normalized growth,"locus YJL115W, strain asf1, hits give low values",0.98
same,normalized growth,"locus YJL129C, strain trk1, hits give low values",0.956
same,normalized growth,"locus YJL134W, strain LCB3, hits give low values",1
same,normalized growth,"locus YJL154C, strain vps35, hits give low values",0.977
same,normalized growth,"locus YJL164C, strain tpk1, hits give low values",0.97
same,normalized growth,"locus YJL166W, strain qcr8, hits give low values",0.93
same,normalized growth,"locus YJL168C, strain set2, hits give low values",1.02
same,normalized growth,"locus YJL187C, strain SWE1 (second series), hits give low values",1.02
same,normalized growth,"locus YJL187C, strain SWE1, hits give low values",0.991
same,normalized growth,"locus YJR043C, strain POL32, hits give low values",0.949
same,normalized growth,"locus YJR066W, strain TOR1, hits give low values",0.985
same,normalized growth,"locus YKL009W, strain mrt4, hits give low values",1.01
same,normalized growth,"locus YKL068W, hits give low values",1.01
same,normalized growth,"locus YKL085W, strain MDH1 (second series), hits give low values",1
same,normalized growth,"locus YKL085W, strain MDH1, hits give low values",1
same,normalized growth,"locus YKL160W, strain elf1, hits give low values",0.935
same,normalized growth,"locus YKR001C, strain vps1, hits give low values",1.02
same,normalized growth,"locus YKR026C, strain gcn3, hits give low values",0.983
same,normalized growth,"locus YKR091W, strain srl3, hits give low values",0.99
same,normalized growth,"locus YLL001W, strain dnm1, hits give low values",0.914
same,normalized growth,"locus YLL026W, hits give low values",0.997
same,normalized growth,"locus YLL041C, strain sdh2, hits give low values",0.989
same,normalized growth,"locus YLR027C, strain aat2, hits give low values",0.982
same,normalized growth,"locus YLR039C, strain RIC1, hits give low values",1.04
same,normalized growth,"locus YLR058C, strain SHM2, hits give low values",1.02
same,normalized growth,"locus YLR102C, strain apc9, hits give low values",1.02
same,normalized growth,"locus YLR113W, strain HOG1, hits give low values",1.01
same,normalized growth,"locus YLR221C, strain rsa3, hits give low values",0.961
same,normalized growth,"locus YLR258W, strain gsy2, hits give low values",0.973
same,normalized growth,"locus YLR262C, strain YPT6 (second series), hits give low values",0.701 (active)
same,normalized growth,"locus YLR262C, strain YPT6, hits give low values",1.06
same,normalized growth,"locus YLR268W, strain sec22, hits give low values",1.03
same,normalized growth,"locus YLR320W, strain mms22, hits give low values",0.894
same,normalized growth,"locus YLR330W, strain CHS5, hits give low values",0.994
same,normalized growth,"locus YLR342W, strain FKS1 (second series), hits give low values",0.963
same,normalized growth,"locus YLR342W, strain FKS1, hits give low values",0.981
same,normalized growth,"locus YLR357W, strain rsc2, hits give low values",0.953
same,normalized growth,"locus YLR370C, strain arc18, hits give low values",0.963
same,normalized growth,"locus YLR371W, strain rom2, hits give low values",1.02
same,normalized growth,"locus YLR384C, strain iki3, hits give low values",0.983
same,normalized growth,"locus YLR418C, strain cdc73, hits give low values",0.988
same,normalized growth,"locus YML016C, strain PPZ1, hits give low values",1.01
same,normalized growth,"locus YML032C, strain rad52, hits give low values",1.01
same,normalized growth,"locus YML120C, strain ndi1, hits give low values",0.943
same,normalized growth,"locus YML124C, strain tub3, hits give low values",1.02
same,normalized growth,"locus YMR058W, strain fet3, hits give low values",0.97
same,normalized growth,"locus YMR078C, strain ctf18, hits give low values",1.03
same,normalized growth,"locus YMR125W, strain sto1, hits give low values",0.96
same,normalized growth,"locus YMR129W, hits give low values",0.984
same,normalized growth,"locus YMR205C, strain PFK2, hits give low values",0.952
same,normalized growth,"locus YMR223W, strain ubp8, hits give low values",1.02
same,normalized growth,"locus YMR231W, strain pep5, hits give low values",0.99
same,normalized growth,"locus YMR307W, strain GAS1, hits give low values",1.06
same,normalized growth,"locus YNL067W, strain RPL9B, hits give low values",1.02
same,normalized growth,"locus YNL071W, strain lat1, hits give low values",0.973
same,normalized growth,"locus YNL153C, strain GIM3, hits give low values",1
same,normalized growth,"locus YNL183C, strain NPR1, hits give low values",0.957
same,normalized growth,"locus YNL209W, strain ssb2, hits give low values",0.975
same,normalized growth,"locus YNL233W, strain BNI4, hits give low values",1.03
same,normalized growth,"locus YNL248C, strain rpa49, hits give low values",0.951
same,normalized growth,"locus YNL250W, strain rad50, hits give low values",1.02
same,normalized growth,"locus YNL271C, strain bni1, hits give low values",1.04
same,normalized growth,"locus YNL298W, strain CLA4, hits give low values",1.03
same,normalized growth,"locus YNL307C, strain MCK1, hits give low values",1.04
same,normalized growth,"locus YNL322C, strain KRE1 (second series), hits give low values",0.992
same,normalized growth,"locus YNR049C, strain mso1, hits give low values",0.977
same,normalized growth,"locus YNR052C, strain pop2, hits give low values",1.03
same,normalized growth,"locus YOL006C, strain TOP1, hits give low values",0.909
same,normalized growth,"locus YOL012C, strain htz1",0.929
same,normalized growth,"locus YOL147C, strain pex11, hits give low values",1.03
same,normalized growth,"locus YOR001W, strain rrp6, hits give low values",0.982
same,normalized growth,"locus YOR061W, strain CKA2, hits give low values",1.01
same,normalized growth,"locus YOR069W, strain VPS5, hits give low values",1.01
same,normalized growth,"locus YOR070C, strain gyp1, hits give low values",0.979
same,normalized growth,"locus YOR080W, strain dia2, hits give low values",0.984
same,normalized growth,"locus YOR083W, strain WHI5, hits give low values",0.93
same,normalized growth,"locus YOR106W, strain vam3, hits give low values",0.961
same,normalized growth,"locus YOR136W, strain idh2, hits give low values",1.03
same,normalized growth,"locus YOR144C, strain elg1, hits give low values",1.03
same,normalized growth,"locus YOR184W, strain ser1, hits give low values",1.05
same,normalized growth,"locus YOR231W, strain MKK1, hits give low values",1.01
same,normalized growth,"locus YOR265W, strain rbl2, hits give low values",1
same,normalized growth,"locus YOR270C, strain vph1, hits give low values",0.885
same,normalized growth,"locus YOR290C, strain snf2, hits give low values",0.919
same,normalized growth,"locus YOR316C, strain cot1, hits give low values",1.03
same,normalized growth,"locus YPL051W, strain arl3, hits give low values",0.93
same,normalized growth,"locus YPL078C, strain atp4, hits give low values",0.932
same,normalized growth,"locus YPL106C, strain sse1, hits give low values",0.947
same,normalized growth,"locus YPL240C, strain hsp82, hits give low values",0.996
same,normalized growth,"locus YPL241C, strain CIN2, hits give low values",1
same,normalized growth,"locus YPL256C, strain CLN2, hits give low values",1.01
same,normalized growth,"locus YPR119W, strain clb2, hits give low values",1.03
same,normalized growth,"locus YPR141C, strain kar3, hits give low values",1.04
same,normalized growth,"locus YPR163C, strain tif3, hits give low values",1.05
same,normalized growth,"locus YPR167C, strain met16, hits give low values",1.03
same,normalized growth,"strain wtn01, hits give low values",1.04
